Measured values taken from PubChem BioAssay (NCI).
The panel holds about 83,000 compounds, 20% with a hit somewhere; the sample as a whole holds those more often.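 For each line, cells grew in 96-well plates with the test compound present at a single concentration for 48 hours.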 Unmarked numbers belong to inactive results. Calls of active or inactive are those of the source. How the source made its calls: active means growth percent below 10; inactive means the rest.

Tests used:
Assay in all cases: NCI-60 one-dose screen, 48 h (100 = growth as untreated, 0 = no growth, -100 = all killed)
Conditions in all cases: 10 µM unless noted
[1] = tested on: EKVX NSCLC
[2] = tested on: SN12C renal
[3] = tested on: UO-31 renal
[4] = tested on: ACHN renal
[5] = tested on: CAKI-1 renal
[6] = tested on: A498 renal
[7] = tested on: CCRF-CEM leukemia
[8] = tested on: MOLT-4 leukemia
[9] = tested on: RPMI-8226 leukemia
[10] = tested on: OVCAR-8 ovarian
[11] = tested on: OVCAR-5 ovarian
[12] = tested on: OVCAR-4 ovarian
[13] = tested on: IGROV1 ovarian
[14] = tested on: OVCAR-3 ovarian
[15] = tested on: HS 578T breast
[16] = tested on: NCI/ADR-RES ovarian
[17] = tested on: SR leukemia
[18] = tested on: SK-OV-3 ovarian
[19] = tested on: TK-10 renal

Row | Compound | growth [1] | growth [2] | growth [3] | growth [4] | growth [5] | growth [6] | growth [7] | growth [8] | growth [9] | growth [10] | growth [11] | growth [12] | growth [13] | growth [14] | growth [15] | growth [16] [%] | growth [17] | growth [18] | growth [19]
1 | COc1ccc(CC(=O)Nc2nn3c(-c4cc(C(F)(F)F)cc(C(F)(F)F)c4)nnc3s2)cc1 | 67.4% | 64.7% | 74% | 81.9% | 46.2% | 79.9% | 49.9% | 65.7% | 39.7% | 65% | 96% | 66.3% | 59.9% | 53.5% | 75.6% | 69.1 | – | – | –
2 | C=C1CC[C@@H]2[C@](C)(COC(C)=O)[C@H](OC(C)=O)CC[C@@]2(C)[C@@H]1CC(NCc1ccccc1)C1=CCOC1=O (some centres undefined) | 53.9% | 58.2% | – | 46.4% | 49.6% | 56.2% | 20.9% | -3.86% (active) | 3.18% (active) | 28.2% | 102% | 35.9% | 62.9% | 31.8% | 86.4% | 23.5 | 20.9% | 79.2% | –
3 | O=C(Nc1cccc(-n2cc(-c3ccncc3)c(-c3cc(O)cc(Cl)c3)n2)c1)Nc1ccc(Cl)c(Cl)c1 | – | 14.9% | -41.3% (active) | 6.85% (active) | 5.31% (active) | -2.98% (active) | 4.11% (active) | -27.1% (active) | – | -14.8% (active) | -2.26% (active) | 10.7% | 26% | -47.4% (active) | – | 12.8 | -21.4% (active) | 13.2% | –
4 | O=[N+]([O-])c1ccc(NS(=O)(=O)c2ccc(Cl)c(Cl)c2)cc1 | – | 60.9% | 70% | 94% | 65.2% | 55.9% | – | 81.3% | 35.6% | 79.2% | 113% | 63.4% | 88.7% | 78.3% | 93.7% | 83.2 | – | 94.3% | 94.3%
5 | Cc1cc(C)cc(S(=O)(=O)n2ccc(-c3ccc4c(c3)CCC(C)(C)O4)n2)c1 | – | 88% | 75% | 92.8% | 72.5% | 63% | 96.3% | 91.4% | – | 91% | 116% | 67.3% | 105% | 87.9% | 92.7% | 79 | 76.5% | – | –
6 | CCCCCCCCN(CCO)CCCCCCCC | – | 104% | 80.2% | 96.6% | 109% | 111% | 99.4% | 90.7% | – | 101% | 96.9% | 93.8% | 105% | 109% | 117% | 105 | 96.7% | 103% | 109%
7 | CCN(CC)CCCCCCCNc1c2ccc(Cl)cc2nc2ccc(OC)cc12 | -6.42% (active) | 0.458% (active) | -52% (active) | -39.1% (active) | – | -92.1% (active) | 0.0912% (active) | -11.3% (active) | – | -41.8% (active) | -8.18% (active) | -43% (active) | -64.3% (active) | -39.6% (active) | -42.7% (active) | 12.7 | -16.5% (active) | -30.7% (active) | –
8 | FC(F)(F)c1cc(-c2nnc3n2N=C(N2CCCC2)CS3)cc(C(F)(F)F)c1 | 80.6% | 69.2% | – | 47.1% | 87.7% | 10.6% | 86.4% | 90.5% | 95% | 74.4% | 106% | 102% | 87% | 53.6% | 46.8% | 80.2 | – | 21% | -22.1% (active)
